Assay results reported in PubChem BioAssay AID651744 (Broad Institute, 2012).
The whole screen tested about 5,600 compounds, of which about 3,100 (55%) were called active. Another 3% or so got no clear call; they are omitted. So high a share suggests a set chosen from earlier hits. Not all results are given here. Unmarked numbers belong to inactive results.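 How the source made its calls: active means mean loss of cell viability signal at or above a set limit, and enough replicates individually reaching it; inconclusive means meets only the mean limit or only the replicate share; inactive means meets neither condition.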

test: viability loss of mouse 3T3 cells – cell-based, cherry-pick, single point, set 2, cytotoxicity control, confirmation (AID 651744); details: NIH/3T3 viability, CellTiter-Glo ATP luminescence, 90 h; at 24.9 µM; stronger effect = higher value;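 further: 0% = median of neutral control wells and 100% = median of positive control wells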

Structure (SMILES) | inhibition
C/C=C/c1ccc([C@H]2[C@H](CO)N3CCCCN(C(=O)Cc4ccncc4)C[C@@H]23)cc1 | 3.85%
O=C(Cc1cccnc1)N1CCCCN2[C@@H](CO)[C@H](c3ccc(C#CC4CCCC4)cc3)[C@@H]2C1 | 105% (active)
COc1ccc(C#Cc2ccc([C@H]3[C@H](CO)N4CCCCN(C(=O)Cc5ccccc5)C[C@@H]34)cc2)cc1 | 106% (active)
O=C(Cc1ccccn1)N1CCCCN2[C@@H](CO)[C@@H](c3ccc(C#Cc4ccccc4)cc3)[C@@H]2C1 | 103% (active)
COc1ccc(-c2ccc([C@H]3[C@H](CO)N4CCCCN(C(=O)Cc5ccncc5)C[C@@H]34)cc2)cc1 | 18.4%
